Screens: PubChem, National Center for Advancing Translational Sciences (NCATS)
SW480 rereplic: A quantitative high throughput screen for small molecules that induce DNA re-replication in SW480 colon adenocarcinoma cells | Potency, µM (series often up to 46.1 µM), inactives show at the highest dose re-replication activation, usual class: activators | AID 624297, 2012 | 340,000 compounds, 1.8% hits | SW480 DNA re-replication, Hoechst DNA content imaging, 48 h; further: % of control where 0% means no effect; nearly all actives have a fitted effect of over 55% in size
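Image-based read-out: total Hoechst fluorescence of nuclei (405 nm excitation, 500-530 nm emission), with hits raising the fraction of high-intensity nuclei. SW480 colon cells incubated 48 hr with compounds at 37 C.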
ELG1 DNA repair: qHTS screen for small molecules that inhibit ELG1-dependent DNA repair in human embryonic kidney (HEK293T) cells expressing luciferase-tagged ELG1; HEK293T ELG1-luciferase reporter, luminescence, 16 h; DNA damage induced by 5-fluorouridine; Potency, µM (highest dose often 46.1 µM), for inactives: at the highest dose activity change, negative = inhibition, hits mostly inhibitors; 330,000 compounds, 2.3% hits; further: on the % scale 0 is the no-effect control and ±100 the full control effect; nearly all actives have a fitted effect of over 55% in size
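5-Fluorouridine DNA damage + compound/DMSO, 2,000 cells/well, 16 h, 37 °C/5% CO2. ONE-Glo, 30 min RT, luminescence. Readout = decrease in reporter signal.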
MCF10A rerep: A quantitative high throughput screen for small molecules that induce DNA re-replication in MCF 10a normal breast cells | MCF 10A DNA re-replication, Hoechst nuclear intensity, 48 h | Potency, µM (doses to about 46.1 µM), inactives show at the top dose activity, positive = re-replication, usual class: activators | 350,000 compounds, 2.9% hits; further: % of control where 0% means no effect; nearly all actives have a fitted effect of over 50% in size
RORgamma inh: qHTS for inhibitors of ROR gamma transcriptional activity | Drosophila S2 Gal4-RORgamma UAS-luciferase reporter, 20 h | Potency, µM (titrated, usually from 53.6 µM), inactives show top-dose activity change, negative = inhibition, actives largely listed as inhibitors | 310,000 compounds, 5.4% hits; further: on the % scale 0 is the no-effect control and ±100 the full control effect; nearly all actives have a fitted effect of over 60% in size
Target sequence (P51450 whole entry, looked up, the tested form may be a part): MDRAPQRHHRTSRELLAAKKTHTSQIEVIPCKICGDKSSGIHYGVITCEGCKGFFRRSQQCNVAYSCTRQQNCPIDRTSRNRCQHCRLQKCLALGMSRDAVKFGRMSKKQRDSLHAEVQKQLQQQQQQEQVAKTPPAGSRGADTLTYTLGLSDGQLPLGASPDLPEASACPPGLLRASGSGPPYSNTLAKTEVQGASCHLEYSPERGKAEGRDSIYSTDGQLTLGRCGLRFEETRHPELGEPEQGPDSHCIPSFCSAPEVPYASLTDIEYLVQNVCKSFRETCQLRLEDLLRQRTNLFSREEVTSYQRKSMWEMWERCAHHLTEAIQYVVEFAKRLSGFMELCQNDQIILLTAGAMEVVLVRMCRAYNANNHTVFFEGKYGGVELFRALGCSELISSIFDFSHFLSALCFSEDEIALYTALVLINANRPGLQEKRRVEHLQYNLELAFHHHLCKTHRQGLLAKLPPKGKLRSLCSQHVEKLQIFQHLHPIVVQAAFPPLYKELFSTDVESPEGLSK
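A Gal4/UAS one-hybrid system in insect cells: metallothionein-promoter Gal4–ROR gamma fusion plus Photinus luciferase reporter. Copper sulfate 700 uM final, 20 hr ambient incubation, luminescent detection after 10 min with reagent.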
VP16 counter: VP16 counterscreen qHTS for inhibitors of ROR gamma transcriptional activity; AID 2546, 2010; Potency, µM (titrated, usually from 53.6 µM), inactives show top-dose activity, negative = inhibition, most hits filed as inhibitors; Drosophila S2 Gal4-VP16 UAS-luciferase, luminescence, 20 h; 310,000 compounds, 3.5% hits;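 further: Gal4-VP16 expression switched on by copper sulfate through the metallothionein promoter; on the % scale 0 is the no-effect control and ±100 the full control effect; nearly all actives have a fitted effect of over 50% in size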
* hit, by the source's call; ? = inconclusive; · = not tested or not shown; [ ] = remark or other dose. In the library only some 10% were active in any assay of this set; here they are far more common. The call rests on the fitted dose curve; in most records, active means well fitted curve in the direction sought with a large enough effect; inconclusive means small, poorly fitted or top-dose-only effect, or another doubt; inactive means no such curve, though single readings can be large; an effect the other way counts as inactive or inconclusive. Potency means the concentration at half of the fitted maximal effect.

SMILES	SW480 rereplic	ELG1 DNA repair	MCF10A rerep	RORgamma inh	VP16 counter
COC(=O)c1c(N)sc(Cc2ccccc2)c1C	-21%	-3%	13%	-36%	-6%
COc1ccccc1NC(=O)Cn1nc(-c2ccc3c(c2)OCCO3)ccc1=O	4%	-16%	0.92µM*	10%	1%
CC(C)(C)NC(=O)C(c1ccc(F)cc1)N(Cc1cccs1)C(=O)c1ccc(CN2CCOCC2)o1 (stereo unspecified)	-2%	-11%	1%	29%	4%
NC(=O)/C(=N\OC(=O)c1ccco1)c1nc(-c2ccc(Br)cc2)cs1	16%	1%	12%	4.5µM*	?
CC1CN(C2CCCCC2)C(=O)NC1=O (stereo unspecified)	-11%	·	3%	·	·
O=C(OCCc1ccccc1)c1cc(O)c(O)c(O)c1	16%[9.22 µM]	?	1%	·	·
CCOC(=O)C1=C(Cc2ccc(F)cc2)C(=O)c2ccccc2C1=O	16%	?	?	14µM*	-26%
Cn1cnnc1SCC(=O)Nc1ccc2nc(SCc3ccccc3F)sc2c1	0%	?	-2%	2%	-6%
Cc1ccc(NC(=S)N/N=C/c2ccc(Cl)c([N+](=O)[O-])c2)cc1	-6%	6%	?	18µM*	?
COc1cccc(NC(=O)n2ncc3c(C)cccc32)c1	-6%	?	0%	1.6µM*	2.8µM*
Cc1nc2c(-c3ccc(Cl)cc3)c(C)[nH]n2c(=O)c1Cc1ccccc1	?	4.1µM*	?	1.4µM*	?
Cc1cc2c(sc3c(C)ccc(C)c32)c(C)n1	-36%	7%	?	18µM*	-6%
CCc1ccc(/C(C)=N\Nc2ccc([N+](=O)[O-])cc2)cc1	15µM*	?	9.2µM*	20%	-11%
Clc1ccc(-c2nc3ncccn3c2Cl)cc1	17%	?	-6%	16%	10%
C/C(=N\NC(=O)c1ccc(O)cc1O)c1cccnc1	-2%	?	7%	5.6µM*	?
Cc1ccccc1C1C(C#N)=C2N=C(N)c3c(sc4c3CCCCC4)N2C2=C1C(=O)CC(C)(C)C2 (stereo unspecified)	?	-17%	24%	13µM*	?
COC(=O)c1cc(CNC(=O)c2ccc(N3CCCC3)c([N+](=O)[O-])c2)ccc1OC	-4%	?	-34%	-3%	-2%
COC(=O)CC(N)c1ccc(Br)cc1 (stereo unspecified)	-5%	9%	1%	18%	0%
Cc1ccc2nc(COc3ccc(Cl)cc3)cc(=O)n2c1	-12%	?	-2%	44%	-8%
CCN(CC)Cc1c(C(=O)N/N=C/c2cccs2)nnn1-c1nonc1N	-5%	5%	-4%	?	-10%
CCn1c(=O)c(C(=O)NCc2ccccc2Cl)c(O)c2ccccc21	-13%	-2%	?	?	20µM*
CC(O)(Cc1cccnc1)c1cccs1 (stereo unspecified)	-2%	·	-3%	·	·
Cc1nc2oc3c(NCc4ccccc4)ncnc3c2c2c1COC(C)(C)C2	-9%	7.3µM*	10%	8%	-4%
COCCNC(=S)N/N=C/c1ccc([N+](=O)[O-])cc1	-3%	-12%	9%	?	?
Cc1occc1C(=O)Nc1ccc2c(c1)OCCO2	-2%	?	-1%	8.9µM*	?
SMILES	SW480 rereplic	ELG1 DNA repair	MCF10A rerep	RORgamma inh	VP16 counter
Cc1ccc2c(C(=O)CN3CCSCC3)c(C)[nH]c2c1	2%	-4%	-1%	0%	-8%
CN(CC(O)COc1ccc2ccccc2c1)C1CCCCC1 (stereo unspecified)	6%	-20%	?	-13%	-9%
c1ccc(Nc2nc(N3CCOCC3)nc(N3CCOCC3)n2)cc1	18%	?	?	-4%	-6%
O=C(CCNC(=O)C1CCN(S(=O)(=O)c2ccc(F)cc2)CC1)NC1CC1	0%	0%	10%	-1%	-13%
O=C1C2CCC(C2)[C@@H]2CCCCN12 (stereo partly specified)	·	·	·	-16%[96.6 µM]	-1%[96.6 µM]
CCCc1cc(-c2ccc3c(c2)COc2c4ccccc4nn2-3)on1	-3%	?	16µM*	·	·
S=c1[nH]cnc2scc(-c3ccc(Cl)cc3)c12	25%	16µM*	?	0.45µM*	1µM*
Cc1nc(CSc2nc3[nH]ncc3c(=O)n2-c2ccccc2)cs1	-1%	-5%	-1%	19%	0%
CC1=NN(C(=O)c2ccccc2Cl)C(O)(c2ccccc2)C1 (stereo unspecified)	17%	6%	-14%	6.3µM*	7.1µM*
CCN1C(=NCc2cc(OC)c(OC)c(OC)c2)N[C@@H](c2cccc(F)c2)C(C(=O)OC)=C1C	·	·	·	17%	-16%
S=C(Nc1ccccc1)N1CCn2c(nc3ccccc32)C1	-8%	?	4%	10%	2%
Cc1cc(C(=O)NNC(=O)c2sccc2C)c(C)o1	6%	?	0%	·	·
O=C(Nc1cccc(Cl)c1)Nc1nc(-c2ccccc2)cs1	6%	?	0.82µM*	-4%	-21%
CCC(=O)NC(=S)Nc1ccc(NC(=O)COc2ccc(Cl)cc2Cl)cc1	2%	5%	?	11µM*	?
Cc1cc(C(=O)Nc2ccc(Br)cc2)c2ccccc2n1	7%	17%	-2%	-2%	16%
